High-throughput results deposited in PubChem BioAssay by The Scripps Research Institute Molecular Screening Center.
GPR151 ag: human GPR151 activation; PathHunter beta-arrestin GPR151 cells, luminescence; activation, % at 11.2 µM; 650,000 compounds, 1% hits; in the data active = activation above about 4.9%;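 note: 0% = median of compound wells and 100% = cells with positive control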
FBW7 act: activators of human E3 ligase FBW7; 650,000 compounds, 0.13% hits; AlphaScreen FBW7–phospho-cyclin E peptide binding, activator screen; normalized activity (activation), % at 26.1 µM; Q969H0; AID 1259310; in the data active = normalized activity above about 1.9%;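 note: purified mutant Fbw7 with reduced substrate affinity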
Target sequence (Q969H0 whole entry, looked up): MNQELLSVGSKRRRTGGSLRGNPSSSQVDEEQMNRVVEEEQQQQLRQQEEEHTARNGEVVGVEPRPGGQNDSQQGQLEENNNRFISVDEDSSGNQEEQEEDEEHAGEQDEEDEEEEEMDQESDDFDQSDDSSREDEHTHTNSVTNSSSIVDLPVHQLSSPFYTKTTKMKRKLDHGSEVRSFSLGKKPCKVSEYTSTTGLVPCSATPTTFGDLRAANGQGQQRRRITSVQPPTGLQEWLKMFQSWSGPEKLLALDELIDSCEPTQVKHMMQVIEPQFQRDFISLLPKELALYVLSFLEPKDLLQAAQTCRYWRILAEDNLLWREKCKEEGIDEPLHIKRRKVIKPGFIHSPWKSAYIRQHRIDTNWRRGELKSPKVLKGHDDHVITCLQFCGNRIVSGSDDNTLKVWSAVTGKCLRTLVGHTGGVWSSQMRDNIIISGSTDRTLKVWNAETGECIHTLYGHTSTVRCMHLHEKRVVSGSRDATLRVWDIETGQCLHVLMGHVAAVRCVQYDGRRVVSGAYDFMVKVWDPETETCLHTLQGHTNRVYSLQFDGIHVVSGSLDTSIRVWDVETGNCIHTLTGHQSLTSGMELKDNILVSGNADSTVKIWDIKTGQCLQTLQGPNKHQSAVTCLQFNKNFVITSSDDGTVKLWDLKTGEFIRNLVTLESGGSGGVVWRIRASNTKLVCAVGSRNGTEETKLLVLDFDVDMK
TEAD-YAP inh: TEAD-YAP interaction inhibition; inhibition, % at 9.12 µM; HEK-TIYL cells, TEAD-Gal4/YAP UAS-luciferase luminescence; 640,000 compounds, 1.4% hits; in the data active = inhibition above about 32%;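 note: 0% = median of test compound wells and 100% = reference inhibitor wells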
MITF inh: human MITF inhibition, primary screen; 650,000 compounds, 0.91% hits; inhibition, % at 2.6 µM; O75030; AlphaScreen MITF homodimerization, bead proximity signal; in the data active = inhibition above about 50%;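 note: 0% = vehicle wells with protein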
GPR151 confirm: human GPR151 activation, confirmation screen; shares compounds with GPR151 ag; GPR151 PathHunter beta-arrestin cells, luminescence, 90 min; % of EA-reagent control over plate median; activation, % at 11.2 µM; 6,700 tested, under 10 active;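 active = mean percent activation across replicates above the confirmation screen cutoff of 4.91%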
GPR119 counter: counter-screen for GPR151 activators: effect on human GPR119 | GPR119 PathHunter beta-arrestin cells, luminescence, 90 min; 0 = compound-well median, 100 = enzyme-acceptor control | AID 1508611 | activation, % at 11.2 µM | 6,700 compounds, 0.3% hits | shares compounds with GPR151 ag;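 active = mean percent activation in the counterscreen above 29.09%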;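 note: counterscreen on off-target GPR119 to flag nonselective hits from the GPR151 activator screen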
An asterisk follows results filed as active; · = not tested or not shown; ! = not confirmed by another sample. Only some compounds are listed: those with a hit (about 3.5% of all), similar ones and a draw of the others.

SMILES	GPR151 ag	FBW7 act	TEAD-YAP inh	MITF inh	GPR151 confirm	GPR119 counter
NC(=O)CSCc1cc2cccc3c2n(c1=O)CCC3	1	0	-8	1	·	·
Cc1cc(Cl)ccc1NCC(=O)N/N=C/c1ccncc1	0	0	4	14	·	·
COc1cc(/C=N\NC(=O)c2ccc([N+](=O)[O-])cc2)ccc1OC(=O)c1ccco1	11*	0	1	9	-1	-5
COc1ccc(NC2CC(=O)N(c3ccc(OC)cc3)C2=O)cc1 (stereo not drawn)	-2	0	0	-5	·	·
CS(=O)(=O)N(CC(N)=O)c1cccc([N+](=O)[O-])c1	0	0	-1	-9	·	·
CCN(CC)S(=O)(=O)c1ccc(N=Cc2c(O)[nH]c(=S)[nH]c2=O)cc1	-1	0	1	1	·	·
CCOc1ccc(CNC(=O)c2cc(-c3ccccc3)n[nH]2)cc1OC	0	0	-8	-2	·	·
COc1cc2nc(N3CCCC3CO)nc(Nc3cc(OC)c(OC)c(OC)c3)c2cc1OC (stereo not drawn)	0	0	6	16	·	·
Cc1cc(=O)oc2cc(OC(C)C(=O)Nc3ccccc3)ccc12 (stereo not drawn)	5.3*	0	7	-9	0	-6
CCOCCOC(=O)c1ccc(NC(=O)COc2ccccc2)cc1	5.0*	0	9	-6	-1	-12
CCOC(=O)c1csc(NC(=O)Nc2ccc(Cl)cc2)n1	-1	0	-7	-6	·	·
Cc1ccc(C(C)C)c(OC2=NS(=O)(=O)c3cc([N+](=O)[O-])ccc32)c1	13*	0	6	16	-1	-6
c1ccc(CN2CCC(Nc3nc(N4CCC(N5CCOCC5)CC4)nc4c3ncn4-c3ccsc3)CC2)cc1	0	0	-1	-16	·	·
COc1ccc(/C=C(\C#N)C(=O)NCc2cccnc2)cc1OC	6.0*	0	-9	-2	0	7
O=C(CN1CCN(C(=O)c2c(F)cccc2Cl)CC1)c1ccco1	3	0	-7	8	·	·
CCC(C)NC(=O)c1ccc2nc(NC(=O)c3ccc([N+](=O)[O-])cc3)sc2c1 (stereo not drawn)	8.8*	0	3	13	0	1
Cc1cc2c(cc1S(=O)(=O)N1CCn3c1nc1ccccc13)OCC(=O)N2	0	0	-7	-14	·	·
CCOC(=O)c1sc(N/C(=C/C(=O)c2ccccc2)C(=O)O)cc1C	9.0*	0	-5	-4	0	3
CCCCNS(=O)(=O)c1ccc(NC(=O)C(CC)c2ccccc2)cc1 (stereo not drawn)	-1	1	13	26	·	·
Fc1ccc(C2Nc3ccc(OC(F)(F)F)cc3C3C=CCC32)cc1 (stereo not drawn)	0	0	2	8	·	·
COc1cccc(OC)c1C(=O)Nc1ncc([N+](=O)[O-])s1	5.7*	0	5	11	0	-9
O=C(O)c1n[nH]c2c1CCCC2	-1	0	-8	5	·	·
CCCn1nnc(NC(=O)C(C)Oc2ccc(Cl)cc2Cl)n1 (stereo not drawn)	4.9*	0	7	6	0	-8
CCOC(=O)c1ccc(NC(=O)c2ccnn2C)cc1	-6	0	-43	-4	·	·
COc1ccc(NC(=O)N2CCC(CN3CCOCC3)CC2)cc1OC	6.9*	0	5	5	1	6
SMILES	GPR151 ag	FBW7 act	TEAD-YAP inh	MITF inh	GPR151 confirm	GPR119 counter
CCOc1ccccc1CN1CCN(Cc2ccc(F)c(OC)c2)CC1CCO (stereo not drawn)	0	0	-11	-15	·	·
OC1CCN(Cc2ccccc2C(F)(F)F)CC1	1	0	6	40	·	·
Oc1ccc(-c2csc(Nc3ccc(Cl)cc3)n2)cc1O	-1	0	-75	-1	·	·
CC(C)C(=O)Nc1nnc(S(=O)(=O)N(C)c2ccc(Cl)cc2)s1	5.8*	0	12	2	-1	-4
O=C1N[C@@H](Cc2ccccc2)C(=O)N2CCN(C(=O)c3cc(F)cc(F)c3)C[C@H]12	-1	1	16	11	·	·
COc1ccc([N+](=O)[O-])cc1NC(=O)c1sc2ncnc(N3CCC(C)CC3)c2c1C	13*	0	-1	-2	0	6
O=C(Nn1c(=S)[nH]c2ccsc2c1=O)c1ccccc1	5.0*	0	-22	6	1	13
C/C(=N\Nc1ccc(S(N)(=O)=O)cc1[N+](=O)[O-])c1cccc(Br)c1	0	1	6	3	·	·
CCOc1ccc(-c2nc(-c3ccncc3)no2)cc1OCC	4.9*	0	-3	9	0	0
CC(=O)O[C@]1(C(C)=O)CC[C@H]2[C@@H]3C=C(Cl)C4=CC(=O)CC[C@]4(C)[C@H]3CC[C@@]21C	5.2*	0	·	16	0	15
O=[N+]([O-])c1ccc(S(=O)(=O)N2CCN(S(=O)(=O)N3CCOCC3)CC2)cc1	3	0	12	-3	·	·
Cc1ccc(S(=O)(=O)N2CCCC2CNC(=O)C(=O)NCCO)cc1 (stereo not drawn)	2	0	5	4	·	·
c1ccc(CN2CCC(=NNc3nc4ccccc4[nH]3)CC2)cc1	-1	0	-11	43	·	·
COC(=O)CN(c1ccc(C)cc1)S(=O)(=O)c1c(C)[nH]c(=O)[nH]c1=O	2	0	2	6	·	·
CN1CCCc2cc(CN3CCC4(CC3)NC(=O)c3ccccc3O4)ccc21	0	0	-1	-9	·	·
COc1cc(/C=C2\SC(=S)NC2=O)ccc1OS(=O)(=O)c1ccccc1	7.9*	0	18	11	0	6
COc1ccc(NS(=O)(=O)c2ccc(N/C=C\C(=O)c3ccccc3)cc2)nn1	7.2*	0	9	0	-1	-11
CCN(CC)C(=O)COc1cc(-c2cn[nH]c2)ccc1NC(=O)C1COc2ccc(C)cc2C1 (stereo not drawn)	2	0	-2	26	·	·
O=C(CC1C(=O)NCCN1C/C=C/c1ccccc1)NCCc1ccc(O)cc1 (stereo not drawn)	1	0	-3	-3	·	·
CCOC(=O)c1[nH]c2ccccc2c1NC(=O)OC	-1	0	-10	-4	·	·
CCn1nc(C)c(CN2CCC3(CC2)CC3C(=O)NCc2ccccc2)c1C (stereo not drawn)	5.4*	0	8	-3	0	0
COc1ccc(C(C)(C)C)cc1NC(=O)COn1nnc2ccc(C(F)(F)F)cc21	5.1*	0	15	-9	0	5
COc1ccc(C2CC(=O)C3=C(C2)NC(C)=C(C(=O)OC2CCCC2)C3c2cccc(Cl)c2)cc1OC (stereo not drawn)	2	0	30	-8	·	·
CCCCN1C(=O)SC(Nc2ccc(F)cc2)C1=O (stereo not drawn)	8.2*	0	3	6	-2	-7
